Measurements as given in PMC5540273 (PLoS ONE, 2017).

Assays:
Settings in all cases: concentration: 1 μM,replicates: in singlicate; n = 1
CSNK1G1 = system: CSNK1G1
CSNK1G2 = system: CSNK1G2
CSNK1G3 = system: CSNK1G3
CSNK2A1 = system: CSNK2A1
CSNK2A2 = system: CSNK2A2
CTK = system: T1, CTK
T1 construct: gene MATK

DAPK1 = system: DAPK1
DAPK2 = system: DAPK2
DAPK3 = system: DAPK3
DCAMKL1 = system: T2, DCAMKL1
T2 construct: gene DCLK1

DCAMKL2 = system: T3, DCAMKL2
T3 construct: gene DCLK2

DCAMKL3 = system: T4, DCAMKL3
T4 construct: gene DCLK3

DDR1 = system: DDR1
DDR2 = system: DDR2
DLK = system: T5, DLK
T5 construct: gene MAP3K12

DMPK2 = system: T6, DMPK2
T6 construct: gene CDC42BPG

DMPK = system: DMPK
DRAK1 = system: T7, DRAK1
T7 construct: gene STK17A

DRAK2 = system: T8, DRAK2
T8 construct: gene STK17B

DYRK1A = system: DYRK1A
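Further: KINOMEscan kinase panel screen.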

SMILES	%Inh (CSNK1G1) [%]	%Inh (CSNK1G2) [%]	%Inh (CSNK1G3) [%]	%Inh (CSNK2A1) [%]	%Inh (CSNK2A2) [%]	%Inh (CTK) [%]	%Inh (DAPK1) [%]	%Inh (DAPK2) [%]	%Inh (DAPK3) [%]	%Inh (DCAMKL1) [%]	%Inh (DCAMKL2) [%]	%Inh (DCAMKL3) [%]	%Inh (DDR1) [%]	%Inh (DDR2) [%]	%Inh (DLK) [%]	%Inh (DMPK2) [%]	%Inh (DMPK) [%]	%Inh (DRAK1) [%]	%Inh (DRAK2) [%]	%Inh (DYRK1A) [%]
Cl.Oc1cc(-c2nc(-c3ccccc3)[nH]c2-c2ccncc2)ccc1Cl [SB-386023]	0	0	16	11	30	38	0	0	0	34	0	0	92.7	83	0	0	0	0	0	0
NC(=O)c1cc(-c2ccccc2)cc2c(C3CCNCC3)c[nH]c12 [GSK301362]	3	0	19	31	20	4	23	9	40	14	2	53		0	23	8	30	0	0	28
CCn1c(-c2nonc2N)nc2c(C#CC(C)(C)O)nc(OCCN)cc21.Cl.Cl [GSK902056]	0	0	12	0	46	0	0	0	21	0	0	40		5	0	0	0	0	0	25
Cl.Cl.Nc1nc(-c2ccc3c(N)n[nH]c3c2)cc(N2CCCC(NC(=O)c3ccccc3)C2)n1 (stereo not shown) [GSK2286775]	0	0	21	0	6	6	28	0	13	15	0	0	26	0	1	1	0	75	0	9
Cc1occc1-c1nc(N)c(OC[C@@H](N)Cc2c[nH]c3ccccc23)cc1-c1cc2c(C)n[nH]c2cn1 [GSK1660450]	79	74	83	76	48	11	64	69	59	24	19	56	10	0	13	86	99.1	0	0	100
Nc1nc(Nc2ccccc2)cc(-c2ccc3c(N)n[nH]c3c2)n1 [GSK2225749]	2	0	13	34	24	0	34	49	62	12	0	61	0	26	3	0	0	99.5	97.2	48
C[C@@H](Oc1cc(-c2cnn(C3CCNCC3)c2)cnc1N)c1c(Cl)ccc(F)c1Cl	8	0	0	18	0	13	10	1	15	88	79	22	59	44	94.6	0	22	0	0	12
Cc1cc(C(=O)Nc2ccc(Oc3ccc4nc(NC(=O)C5CC5)cn4n3)cc2)nn1-c1ccccc1	6	0	0	0	0	0	0	0	10	12	2	20		100	12	0	0	0	0	0
